Assay results reported in PubChem BioAssay AID1159580 (chemical genetic matrix, 2015).
The whole screen tested about 5,500 compounds, of which about 2,000 (36%) were called active. Not shown: some 18% with an inconclusive outcome. No stated cut-off is given here; in the data, active means normalized growth mostly below about 0.91 (no sharp cut-off); inconclusive means no clear call, values can overlap the other calls; inactive means mostly above about 0.92. The list shows a part of the results.

Assay: chemical genetic growth profiling, strain panel (AID 1159580);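 further: tested at 20 µM; growth read once vehicle control cultures reached saturation at 30 °C; 1 = growth at the plate median or of vehicle wells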
Settings: growth OD

Measured: normalized growth

CC(C)[C@@H]1CC[C@@H](C)C[C@H]1O
inactive: S. cerevisiae deletion strains, locus YJR066W, strain TOR1, stronger effect = lower value 0.942 | S. cerevisiae deletion strains, locus YJR075W, strain HOC1, stronger effect = lower value 1.01 | S. cerevisiae deletion strains, locus YKL009W, strain mrt4, stronger effect = lower value 1 | S. cerevisiae deletion strains, locus YKL068W, stronger effect = lower value 1.01 | S. cerevisiae deletion strains, locus YKL085W, strain MDH1 (second series), stronger effect = lower value 1.01 | S. cerevisiae deletion strains, locus YKL085W, strain MDH1, stronger effect = lower value 1.01 | S. cerevisiae deletion strains, locus YKL160W, strain elf1, stronger effect = lower value 0.986 | S. cerevisiae deletion strains, locus YKL190W, strain CNB1, stronger effect = lower value 1.01 | S. cerevisiae deletion strains, locus YKR001C, strain vps1, stronger effect = lower value 1 | S. cerevisiae deletion strains, locus YKR026C, strain gcn3, stronger effect = lower value 0.987 | S. cerevisiae deletion strains, locus YKR091W, strain srl3, stronger effect = lower value 0.974 | S. cerevisiae deletion strains, locus YLL001W, strain dnm1, stronger effect = lower value 0.997 | S. cerevisiae deletion strains, locus YLL026W, stronger effect = lower value 1 | S. cerevisiae deletion strains, locus YLL041C, strain sdh2, stronger effect = lower value 0.978 | S. cerevisiae deletion strains, locus YLR027C, strain aat2, stronger effect = lower value 0.997 | S. cerevisiae deletion strains, locus YLR039C, strain RIC1, stronger effect = lower value 1 | S. cerevisiae deletion strains, locus YLR058C, strain SHM2, stronger effect = lower value 1 | S. cerevisiae deletion strains, locus YLR102C, strain apc9, stronger effect = lower value 1.02 | S. cerevisiae deletion strains, locus YLR113W, strain HOG1, stronger effect = lower value 0.973 | S. cerevisiae deletion strains, locus YLR221C, strain rsa3, stronger effect = lower value 0.999 | S. cerevisiae deletion strains, locus YLR258W, strain gsy2, stronger effect = lower value 0.99 | S. cerevisiae deletion strains, locus YLR262C, strain YPT6 (second series), stronger effect = lower value 0.935 | S. cerevisiae deletion strains, locus YLR262C, strain YPT6, stronger effect = lower value 1.01 | S. cerevisiae deletion strains, locus YLR268W, strain sec22, stronger effect = lower value 1.01 | S. cerevisiae deletion strains, locus YLR320W, strain mms22, stronger effect = lower value 0.991 | S. cerevisiae deletion strains, locus YLR330W, strain CHS5, stronger effect = lower value 1.01 | S. cerevisiae deletion strains, locus YLR342W, strain FKS1 (second series), stronger effect = lower value 1.02 | S. cerevisiae deletion strains, locus YLR342W, strain FKS1, stronger effect = lower value 0.986 | S. cerevisiae deletion strains, locus YLR357W, strain rsc2, stronger effect = lower value 0.953 | S. cerevisiae deletion strains, locus YLR370C, strain arc18, stronger effect = lower value 0.985 | S. cerevisiae deletion strains, locus YLR371W, strain rom2, stronger effect = lower value 1.01 | S. cerevisiae deletion strains, locus YLR384C, strain iki3, stronger effect = lower value 0.999 | S. cerevisiae deletion strains, locus YLR418C, strain cdc73, stronger effect = lower value 1.05 | S. cerevisiae deletion strains, locus YML016C, strain PPZ1, stronger effect = lower value 1.01 | S. cerevisiae deletion strains, locus YML032C, strain rad52, stronger effect = lower value 1 | S. cerevisiae deletion strains, locus YML120C, strain ndi1, stronger effect = lower value 0.989 | S. cerevisiae deletion strains, locus YML124C, strain tub3, stronger effect = lower value 1.02 | S. cerevisiae deletion strains, locus YMR058W, strain fet3, stronger effect = lower value 0.97 | S. cerevisiae deletion strains, locus YMR078C, strain ctf18, stronger effect = lower value 1.02 | S. cerevisiae deletion strains, locus YMR125W, strain sto1, stronger effect = lower value 0.969 | S. cerevisiae deletion strains, locus YMR129W, stronger effect = lower value 0.984 | S. cerevisiae deletion strains, locus YMR205C, strain PFK2, stronger effect = lower value 1.01 | S. cerevisiae deletion strains, locus YMR223W, strain ubp8, stronger effect = lower value 1.03 | S. cerevisiae deletion strains, locus YMR231W, strain pep5, stronger effect = lower value 1 | S. cerevisiae deletion strains, locus YMR307W, strain GAS1, stronger effect = lower value 0.985 | S. cerevisiae deletion strains, locus YNL067W, strain RPL9B, stronger effect = lower value 0.976 | S. cerevisiae deletion strains, locus YNL071W, strain lat1, stronger effect = lower value 0.979 | S. cerevisiae deletion strains, locus YNL128W, strain TEP1, stronger effect = lower value 1.02 | S. cerevisiae deletion strains, locus YNL153C, strain GIM3, stronger effect = lower value 0.95 | S. cerevisiae deletion strains, locus YNL183C, strain NPR1, stronger effect = lower value 0.943 | S. cerevisiae deletion strains, locus YNL209W, strain ssb2, stronger effect = lower value 0.985 | S. cerevisiae deletion strains, locus YNL233W, strain BNI4, stronger effect = lower value 0.988 | S. cerevisiae deletion strains, locus YNL248C, strain rpa49, stronger effect = lower value 0.987 | S. cerevisiae deletion strains, locus YNL250W, strain rad50, stronger effect = lower value 1.02 | S. cerevisiae deletion strains, locus YNL271C, strain bni1, stronger effect = lower value 1.02 | S. cerevisiae deletion strains, locus YNL298W, strain CLA4, stronger effect = lower value 1.02 | S. cerevisiae deletion strains, locus YNL307C, strain MCK1, stronger effect = lower value 1.02 | S. cerevisiae deletion strains, locus YNL322C, strain KRE1 (second series), stronger effect = lower value 0.993 | S. cerevisiae deletion strains, locus YNR049C, strain mso1, stronger effect = lower value 0.99 | S. cerevisiae deletion strains, locus YNR052C, strain pop2, stronger effect = lower value 1.02 | S. cerevisiae deletion strains, locus YOL006C, strain TOP1, stronger effect = lower value 0.977 | S. cerevisiae deletion strains, locus YOL012C, strain htz1 1.02 | S. cerevisiae deletion strains, locus YOL147C, strain pex11, stronger effect = lower value 1.02 | S. cerevisiae deletion strains, locus YOR001W, strain rrp6, stronger effect = lower value 0.993 | S. cerevisiae deletion strains, locus YOR061W, strain CKA2, stronger effect = lower value 1.01 | S. cerevisiae deletion strains, locus YOR069W, strain VPS5, stronger effect = lower value 1.02 | S. cerevisiae deletion strains, locus YOR070C, strain gyp1, stronger effect = lower value 1 | S. cerevisiae deletion strains, locus YOR080W, strain dia2, stronger effect = lower value 0.99 | S. cerevisiae deletion strains, locus YOR083W, strain WHI5, stronger effect = lower value 0.996 | S. cerevisiae deletion strains, locus YOR106W, strain vam3, stronger effect = lower value 0.979 | S. cerevisiae deletion strains, locus YOR136W, strain idh2, stronger effect = lower value 1.01 | S. cerevisiae deletion strains, locus YOR144C, strain elg1, stronger effect = lower value 1.02 | S. cerevisiae deletion strains, locus YOR184W, strain ser1, stronger effect = lower value 1 | S. cerevisiae deletion strains, locus YOR231W, strain MKK1, stronger effect = lower value 0.997 | S. cerevisiae deletion strains, locus YOR265W, strain rbl2, stronger effect = lower value 0.988 | S. cerevisiae deletion strains, locus YOR270C, strain vph1, stronger effect = lower value 0.931 | S. cerevisiae deletion strains, locus YOR290C, strain snf2, stronger effect = lower value 0.967 | S. cerevisiae deletion strains, locus YOR316C, strain cot1, stronger effect = lower value 1.03 | S. cerevisiae deletion strains, locus YPL051W, strain arl3, stronger effect = lower value 1.02 | S. cerevisiae deletion strains, locus YPL078C, strain atp4, stronger effect = lower value 0.976 | S. cerevisiae deletion strains, locus YPL106C, strain sse1, stronger effect = lower value 1 | S. cerevisiae deletion strains, locus YPL240C, strain hsp82, stronger effect = lower value 1 | S. cerevisiae deletion strains, locus YPL241C, strain CIN2, stronger effect = lower value 1.01 | S. cerevisiae deletion strains, locus YPL256C, strain CLN2, stronger effect = lower value 0.985 | S. cerevisiae deletion strains, locus YPR119W, strain clb2, stronger effect = lower value 1.01 | S. cerevisiae deletion strains, locus YPR141C, strain kar3, stronger effect = lower value 1.02 | S. cerevisiae deletion strains, locus YPR163C, strain tif3, stronger effect = lower value 1.02 | S. cerevisiae deletion strains, locus YPR167C, strain met16, stronger effect = lower value 1.02 | S. cerevisiae deletion strains, strain wtn01, stronger effect = lower value 1.03 | S. cerevisiae strains, strain wild type, stronger effect = lower value 1.01
